RGS8-Gao: regulators of human RGS8-Galphao interaction. multiplexed bead flow cytometry, RGS8-Galphao binding; actives lie on both sides. response (percent of control binding), % at 10 µM. 220,000 compounds, 0.34% hits. AID 1423; in the data active means response below about 60% or above about 140%; inactive means in between;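 further: Galphao activated as the GDP aluminium fluoride complex binding bead-coupled RGS8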
RGS16-Gao: regulators of human RGS16-Galphao interaction; binding response (% of control), % at 10 µM; O15492+P09471; 220,000 compounds, 0.38% hits; bead-based flow cytometry RGS16-Galphao binding, fluorescence; actives lie on both sides; call rule not given here;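 further: Galphao activated by GDP with aluminum fluoride before binding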
Target sequence (O15492 whole entry, looked up): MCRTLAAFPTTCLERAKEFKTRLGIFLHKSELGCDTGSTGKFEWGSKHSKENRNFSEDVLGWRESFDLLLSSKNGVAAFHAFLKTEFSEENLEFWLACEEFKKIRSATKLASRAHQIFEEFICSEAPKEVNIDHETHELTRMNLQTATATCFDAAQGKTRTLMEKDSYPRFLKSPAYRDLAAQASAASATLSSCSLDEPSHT
Target sequence (P09471 whole entry, looked up): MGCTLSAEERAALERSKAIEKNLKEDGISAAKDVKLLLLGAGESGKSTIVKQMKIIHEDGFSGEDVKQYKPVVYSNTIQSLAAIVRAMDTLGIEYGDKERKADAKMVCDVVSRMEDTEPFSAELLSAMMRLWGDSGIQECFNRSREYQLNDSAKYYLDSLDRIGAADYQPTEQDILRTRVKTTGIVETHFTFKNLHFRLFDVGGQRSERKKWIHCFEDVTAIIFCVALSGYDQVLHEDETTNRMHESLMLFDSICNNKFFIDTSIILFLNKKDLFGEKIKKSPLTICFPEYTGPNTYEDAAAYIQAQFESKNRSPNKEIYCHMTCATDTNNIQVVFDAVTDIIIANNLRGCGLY
GSH bead fluor: GSH bead compound fluorescence profile; GSH beads flow cytometry, compound fluorescence 488/530 nm; active compounds read high; fluorescence (KMESF) at 10 µM; 190,000 compounds, 0.25% hits; AID 1776; in the data active means fluorescence above about 89;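 further: glutathione beads carrying GST-tagged Bcl family fusion proteins plus one bare bead set; values are compound well signal with DMSO vehicle wells as background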
RGS4-Gao reg: human RGS4-Galphao interaction regulation; Multiplexed bead flow cytometry, RGS4-Galphao binding; actives lie on both sides; binding response (% of control), % at 10 µM; P09471; AID 1415; 220,000 compounds, 0.33% hits; in the data active means binding response below about 49% or above about 150%; inactive means in between;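 further: fluorescent Galphao activated with aluminum fluoride binding bead-coupled RGS4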
Avidin fluor: compound fluoresces at 488/530 nm on avidin beads. fluorescence (KMESF) at 10 µM. compound fluorescence 488/530 nm, flow cytometry; active compounds read high. 220,000 compounds, 0.38% hits. AID 1775; in the data active means fluorescence above about 47
RGS7-Gao: regulators of human RGS7-Galphao interaction; 220,000 compounds, 0.35% hits; Multiplexed bead flow cytometry, RGS7-Galphao binding; actives lie on both sides; binding response (% of control), % at 10 µM; AID 1439; P09471; in the data active means binding response below about 49% or above about 150%; inconclusive means no clear call, values can overlap the other calls; inactive means in between;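 further: fluorescent Galphao held in activated GDP-AlF4 state binding bead-coupled RGS7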
Active calls of the source: *; ? = inconclusive; . = no result shown. An excerpt weighted towards active compounds, which were near 1.2% of everything screened.

SMILES | RGS8-Gao | RGS16-Gao | GSH bead fluor | RGS4-Gao reg | Avidin fluor | RGS7-Gao
Cc1ccc(C(OCC(C)(C)C[N+](C)(C)C)c2ccccc2)cc1 (centres undefined) | 98.3 | 96.6 | 25 | 99.8 | 8 | 98.5
O=C(Oc1cccnc1)c1cccc(Cl)c1 | 106.4 | 110.7 | 267* | 106.8 | 6 | 104.4
COCCN1C(=O)c2ccccc2C(C(=O)Nc2ccc3c(c2)OCCO3)C1c1ccc(F)cc1 (centres undefined) | 99.2 | 96.2 | 8 | 103.6 | 62* | 114.9
S=C1NC(c2ccccc2)N2C(=S)NC(c3ccccc3)N12 (centres undefined) | 99.0 | 93.0 | 50 | 98.4 | 33 | 104.6
CC(=O)N1CCC(N(C(=O)Nc2ccc(C)c(C)c2)C2CCCC2)CC1 | 100.7 | 105.7 | 18 | 103.1 | 47* | 105.1
CCOC(=O)NC(CC(=O)O)c1ccc(OC)c(OC)c1 (centres undefined) | 102.5 | 103.8 | 259* | 105.7 | 8 | 102.0
C/C(=N\Nc1cc(C)nc(NCc2ccccc2)n1)c1ccc([N+](=O)[O-])cc1 | 100.3 | 102.7 | . | 103.6 | 4 | ?
Cc1cc(C(=O)N2CCN(C(c3ccccc3)c3ccccc3)CC2)no1 | 103.8 | 133.1 | 50 | 120.1 | 52* | 116.9
Cc1cccc(Nc2nc(-c3c(C)nc4ccccn34)cs2)c1 | 101.0 | 95.2 | 9 | 98.6 | 24 | 98.3
Cn1nc(C(F)(F)F)c(-c2ccc(F)cc2)c1NC(=O)c1cccnc1 | 98.3 | 96.9 | . | 93.6 | 8 | ?
COc1ccc(OCCC(=O)OCC(=O)NCc2ccccc2)cc1 | 99.4 | 96.3 | 11 | 97.0 | 10 | 96.0
Cc1c(NS(C)(=O)=O)c(=O)n(-c2ccccc2)n1C | 111.8 | 99.1 | 252* | 108.3 | 5 | 100.6
CC1(c2ccccc2)NC(=O)N(CCOc2ccccc2)C1=O (centres undefined) | 100.0 | 103.7 | 263* | 103.0 | 7 | 102.2
O=C(CCn1c(=O)sc2ccccc21)NCc1ccco1 | 120.7 | 183.5 | 120* | 123.4 | 14 | 120.2
COc1ccc(OC)c(NC(=O)CSc2nncc3ccc(OC)c(OC)c23)c1 | 98.8 | 102.0 | . | 101.8 | 7 | ?
COc1ccc(Cn2nnnc2C(c2cc3cc(C)ccc3[nH]c2=O)N2CCOCC2)cc1 (centres undefined) | 99.0 | 99.4 | 23 | 98.3 | 15 | 98.2
COc1ccc(C2NC(=S)N3C(c4ccc(OC)cc4)NC(=S)N23)cc1 (centres undefined) | 102.8 | 106.9 | 266* | 112.0 | 8 | 110.1
N#Cc1cc(-c2ccc(Cl)cc2)cnc1Sc1ccccc1 | 12.2* | 1.3* | 24 | 21.1* | -2 | 14.8*
CC(=O)N1CCC(C(=O)Nc2ccccc2)(N(Cc2ccccc2)C(=O)c2cccnc2)CC1 | 103.6 | 106.1 | 267* | 102.3 | 8 | 100.0
C=CCn1c(SCC(=O)c2ccc(O)c(O)c2)nnc1-c1ccccc1OC | 68.2 | 52.9 | 247* | 56.9 | 4 | 54.9
CN(C)CCCN(C(=O)c1ccco1)c1nc2ccc(F)cc2s1 | 104.0 | 102.2 | 15 | 103.1 | 12 | ?
Nc1ccccc1SC1CC(=O)N(c2ccccc2Cl)C1=O (centres undefined) | 101.0 | 98.0 | . | 101.0 | 6 | ?
CCCNC(=O)Nc1nccs1 | 101.0 | 99.0 | 24 | 101.0 | 57* | 105.3
c1ccc(Cn2c(CSc3nnnn3-c3ccccc3)nc3ccccc32)cc1 | 97.2 | 25.7 | 237* | 84.5 | 3 | 97.1
Cc1nc(CS(=O)(=O)c2ccccn2)sc1C(=O)NNC(=O)c1ccccc1 | 99.3 | 102.2 | . | 101.5 | 10 | ?
SMILES | RGS8-Gao | RGS16-Gao | GSH bead fluor | RGS4-Gao reg | Avidin fluor | RGS7-Gao
NC(=O)[C@@H]1CCCCNc2c(I)cc([N+](=O)[O-])cc2C(=O)N[C@@H](CCC(=O)O)C(=O)N[C@@H](CO)C(=O)N1 | 102.5 | 104.6 | 18 | 101.2 | 12 | 100.4
Cn1c(=S)n(C)c2ccccc21 | 95.9 | 103.2 | 17 | 104.9 | 84* | 116.4
CC1CCN(S(=O)(=O)c2cccc(C(=O)NCc3ccco3)c2)CC1 | 100.5 | 99.1 | 159* | 95.8 | 3 | 99.2
COc1cccc(N/C=C/c2onc(C)c2[N+](=O)[O-])c1 | 98.7 | 96.3 | 10 | 96.8 | 11 | 97.8
CC(=O)c1cccc(NC(=O)CN(C)Cc2ccc(OC(F)F)cc2)c1 | 102.3 | 101.7 | . | 103.3 | 8 | ?
CC1(C)CC(=O)C=C(Nc2ccc(F)cc2F)C1 | 103.0 | 109.8 | 11 | 104.3 | 18 | 105.6

Source: PubChem
